Data reported in PubChem BioAssay (EPA / NIEHS).
Activity calls are given as the source filed them. How the source made its calls: active means hit-call score of the fitted dose curve at least 0.9, where 1 is the maximum; inactive means score below 0.9.

Assays:
Details in all cases: mRNA level, 48 h; actives raise or lower the signal
CYP4A11 (gene 1579) = assay: LTEA_HepaRG_CYP4A11: Life Technologies and Expression Analysis (LTEA) Assay for CYP4A11 using HepaRG (AID 2283486)
How it was run: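 Readout is CYP4A11 transcript level by qRT-PCR, normalized to three housekeeping genes and fitted bidirectionally against 0.5% DMSO. Human HepaRG cells were treated 48 h, in duplicate, with an 8-point half-log series topping at 100 uM.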

[1] = read-out: Cytochrome P450 3A4 (Homo sapiens) (UniProt P08684); assay: LTEA_HepaRG_CYP3A4: Life Technologies and Expression Analysis (LTEA) Assay for CYP3A4 using HepaRG (AID 2283487)
How it was run: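 Differentiated HepaRG cells in serum-free induction medium exposed in duplicate for 48 h to 8 half-log concentrations up to 100 uM in 0.5% DMSO. CYP3A4 mRNA measured by qRT-PCR normalized to ACTB, GAPDH and POLR2A; bidirectional fit versus DMSO.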

[2] = read-out: DNA damage-inducible transcript 3 (DDIT3), DDIT3 (gene 1649); assay: LTEA_HepaRG_DDIT3: Life Technologies and Expression Analysis (LTEA) Assay for DNA damage-inducible transcript 3 (DDIT3) using HepaRG (AID 2283488)
How it was run: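 HepaRG cells, 48 h after plating, exposed 48 h in serum-free induction medium to 8 half-log concentrations up to 100 uM in 0.5% DMSO, in duplicate. DDIT3 mRNA measured by TaqMan qRT-PCR, normalized to ACTB, GAPDH and POLR2A. Fitted bidirectionally against DMSO.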

[3] = read-out: Pro-epidermal growth factor (Homo sapiens) (UniProt P01133); assay: LTEA_HepaRG_EGF: Life Technologies and Expression Analysis (LTEA) Assay for Epidermal growth factor (EGF) using HepaRG (AID 2283489)
How it was run: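 EGF transcript measured by Fluidigm TaqMan qRT-PCR with three housekeeping genes for normalization, 48 h after dosing HepaRG cultures in duplicate (top 100 uM, half-log steps, 0.5% DMSO vehicle). Gain or loss relative to DMSO fitted.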

[4] = read-out: Early growth response protein 1 (EGR1) transcription factor, EGR1 (gene 1958); assay: LTEA_HepaRG_EGR1: Life Technologies and Expression Analysis (LTEA) Assay for Early growth response protein 1 (EGR1) transcription factor using HepaRG (AID 2283490)
How it was run: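 Differentiated human HepaRG cells in serum-free induction medium were exposed in duplicate for 48 h to eight concentrations (top 100 uM, half-log steps) in 0.5% DMSO. EGR1 mRNA was quantified by qRT-PCR, normalized to ACTB, GAPDH and POLR2A, and fitted bidirectionally versus DMSO.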

[5] = read-out: Ezrin (EZR), EZR (gene 7430); assay: LTEA_HepaRG_EZR: Life Technologies and Expression Analysis (LTEA) Assay for Ezrin (EZR) using HepaRG (AID 2283491)
How it was run: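 Differentiated human HepaRG cells, 48 h after plating, were exposed in serum-free induction medium for 48 hours to eight half-log concentrations up to 100 uM in 0.5% DMSO. EZR mRNA was measured by TaqMan qRT-PCR, normalized to ACTB, GAPDH and POLR2A, and fitted bidirectionally against DMSO.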

[6] = read-out: Cytochrome P450 3A7 (Homo sapiens) (UniProt P24462); assay: LTEA_HepaRG_CYP3A7: Life Technologies and Expression Analysis (LTEA) Assay for CYP3A7 using HepaRG (AID 2283492)
How it was run: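 CYP3A7 transcript measured by qRT-PCR (ACTB, GAPDH, POLR2A normalization) after 48 h chemical exposure of HepaRG cells in duplicate. Eight half-log concentrations, maximum 100 uM, 0.5% DMSO vehicle; bidirectional curve fitting against DMSO baseline.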

CYP3A5 (gene 1577) = assay: LTEA_HepaRG_CYP3A5: Life Technologies and Expression Analysis (LTEA) Assay for CYP3A5 using HepaRG (AID 2283493)
How it was run: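 HepaRG cells, plated 48 h then in serum-free induction medium, dosed in duplicate for 48 h with eight half-log concentrations up to 100 uM in 0.5% DMSO. Gene mRNA by Fluidigm TaqMan qRT-PCR, normalized to ACTB, GAPDH, POLR2A.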

[7] = read-out: Fatty Acid-Binding Protein 1 (FABP1), FABP1 (gene 2168); assay: LTEA_HepaRG_FABP1: Life Technologies and Expression Analysis (LTEA) Assay for Fatty Acid-Binding Protein 1 (FABP1) using HepaRG (AID 2283494)
How it was run: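 Differentiated human HepaRG cells were exposed in duplicate for 48 h in serum-free induction medium to 8-point half-log concentration series topping at 100 uM in 0.5% DMSO. FABP1 mRNA measured by TaqMan qRT-PCR, normalized to ACTB/GAPDH/POLR2A; bidirectional fit versus DMSO.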

[8] = read-out: Cytochrome P450 4A22 (Homo sapiens) (UniProt Q5TCH4); assay: LTEA_HepaRG_CYP4A22: Life Technologies and Expression Analysis (LTEA) Assay for Cytochrome P450 4A22 (CYP4A22) using HepaRG (AID 2283495)
How it was run: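 Gene expression measured by qRT-PCR against three housekeeping genes (ACTB, GAPDH, POLR2A), with gain or loss fitted relative to 0.5% DMSO vehicle. HepaRG cultures received 48 h chemical treatment, top concentration 100 uM, half-log steps, duplicate wells.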

[9] = read-out: Cytochrome P450 7A1 (Homo sapiens) (UniProt P22680); assay: LTEA_HepaRG_CYP7A1: Life Technologies and Expression Analysis (LTEA) Assay for Cytochrome P450 7A1 (CYP7A1) using HepaRG (AID 2283496)
How it was run: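 HepaRG cells plated 48 h, then switched to serum-free induction medium and exposed in duplicate for 48 h to 8-point half-log series from 100 uM in 0.5% DMSO. CYP7A1 mRNA by qRT-PCR (TaqMan), normalized to ACTB/GAPDH/POLR2A; bidirectional fit versus DMSO.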

[10] = read-out: Glutathione S-Transferase (GSTA2), GSTA2 (gene 2939); assay: LTEA_HepaRG_GSTA2: Life Technologies and Expression Analysis (LTEA) Assay for Glutathione S-Transferase (GSTA2) using HepaRG (AID 2283497)
How it was run: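 Human HepaRG cells, plated 48 h, then exposed in serum-free induction medium for 48 h to eight half-log concentrations up to 100 uM in 0.5% DMSO, duplicate. GSTA2 mRNA by qRT-PCR, normalized to ACTB/GAPDH/POLR2A; bidirectional fit versus DMSO.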

[11] = read-out: Glutamate-cysteine ligase catalytic (GCLC), GCLC (gene 2729); assay: LTEA_HepaRG_GCLC: Life Technologies and Expression Analysis (LTEA) Assay for Glutamate-cysteine ligase catalytic (GCLC) using HepaRG (AID 2283498)
How it was run: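 Differentiated human HepaRG cells, plated 48 h then switched to serum-free induction medium, were exposed in duplicate for 48 h to 8 half-log concentrations topping at 100 uM in 0.5% DMSO. GCLC mRNA was quantified by qRT-PCR against ACTB, GAPDH and POLR2A.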

[12] = read-out: growth arrest and DNA damage 45 (GADD45G), GADD45G (gene 10912); assay: LTEA_HepaRG_GADD45G: Life Technologies and Expression Analysis (LTEA) Assay for growth arrest and DNA damage 45 (GADD45G) using HepaRG (AID 2283499)
How it was run: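 GADD45G transcript level by qRT-PCR (housekeeping-normalized: ACTB, GAPDH, POLR2A) after 48 h chemical treatment of a single HepaRG lot in serum-free induction medium; eight-point half-log series up to 100 uM in 0.5% DMSO, duplicates, up- or down-regulation scored.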

[13] = read-out: Glutamate-cysteine ligase regulatory (GCLM), GCLM (gene 2730); assay: LTEA_HepaRG_GCLM: Life Technologies and Expression Analysis (LTEA) Assay for Glutamate-cysteine ligase regulatory (GCLM) using HepaRG (AID 2283500)
How it was run: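 Differentiated HepaRG cells exposed 48 h in serum-free induction medium to eight half-log concentrations up to 100 uM (0.5% DMSO). GCLM mRNA by TaqMan qRT-PCR, normalized to ACTB, GAPDH and POLR2A; bidirectional fit versus DMSO.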

[14] = read-out: Glutathione S-transferase M3 (GSTM3), GSTM3 (gene 2947); assay: LTEA_HepaRG_GSTM3: Life Technologies and Expression Analysis (LTEA) Assay for Glutathione S-transferase M3 (GSTM3) using HepaRG (AID 2283501)
How it was run: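 GSTM3 transcript levels came from Fluidigm TaqMan qRT-PCR normalized to three housekeeping genes, fitted in both directions against DMSO. HepaRG cultures received chemicals for 48 h in serum-free induction medium (0.5% DMSO), 8 half-log concentrations up to 100 uM, duplicate.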

[15] = read-out: Heat shock 70 kDa protein 1 (HSPA1A), gene 3303; assay: LTEA_HepaRG_HSPA1A: Life Technologies and Expression Analysis (LTEA) Assay for Heat shock 70 kDa protein 1 (HSPA1A) using HepaRG (AID 2283502)
How it was run: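 Human HepaRG cells in serum-free induction medium were exposed in duplicate for 48 h to 8 half-log concentrations, highest 100 uM, in 0.5% DMSO. HSPA1A mRNA read by TaqMan qRT-PCR, normalized to ACTB, GAPDH, POLR2A, fitted bidirectionally against DMSO.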

[16] = read-out: Hypoxia-inducible factor 1-alpha (Homo sapiens) (UniProt Q16665); assay: LTEA_HepaRG_HIF1A: Life Technologies and Expression Analysis (LTEA) Assay for Hypoxia-inducible factor 1 (HIF1A) Trancription factor using HepaRG (AID 2283503)
How it was run: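 Differentiated HepaRG cells in serum-free induction medium exposed 48 h, in duplicate, to 8-point half-log series from 100 uM in 0.5% DMSO. HIF1A mRNA measured by TaqMan qRT-PCR, normalized to ACTB/GAPDH/POLR2A, fitted bidirectionally versus DMSO.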

[17] = read-out: 3-Hydroxy-3-Methylglutaryl-CoA Synthase 2 (HMGCS2), HMGCS2 (gene 3158); assay: LTEA_HepaRG_HMGCS2: Life Technologies and Expression Analysis (LTEA) Assay for 3-Hydroxy-3-Methylglutaryl-CoA Synthase 2 (HMGCS2) using HepaRG (AID 2283504)
How it was run: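 Readout is HMGCS2 transcript by qRT-PCR, housekeeping-normalised (ACTB/GAPDH/POLR2A) and fitted bidirectionally against 0.5% DMSO. Differentiated HepaRG cells received chemicals 48 h, duplicate wells, eight half-log concentrations topping at 100 uM.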

HGF (gene 3082) = assay: LTEA_HepaRG_HGF: Life Technologies and Expression Analysis (LTEA) Assay for Hepatocyte Growth Facto (HGF) using HepaRG (AID 2283505)
How it was run: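 HGF transcript was quantified by TaqMan qRT-PCR against three housekeeping genes after 48 h treatment of HepaRG cells. Exposure ran in duplicate over eight half-log steps topping at 100 uM in 0.5% DMSO vehicle.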

Measured: outcome

Hypoxia-inducible factor 1-alpha (Homo sapiens), sequence (Q16665 whole entry, looked up): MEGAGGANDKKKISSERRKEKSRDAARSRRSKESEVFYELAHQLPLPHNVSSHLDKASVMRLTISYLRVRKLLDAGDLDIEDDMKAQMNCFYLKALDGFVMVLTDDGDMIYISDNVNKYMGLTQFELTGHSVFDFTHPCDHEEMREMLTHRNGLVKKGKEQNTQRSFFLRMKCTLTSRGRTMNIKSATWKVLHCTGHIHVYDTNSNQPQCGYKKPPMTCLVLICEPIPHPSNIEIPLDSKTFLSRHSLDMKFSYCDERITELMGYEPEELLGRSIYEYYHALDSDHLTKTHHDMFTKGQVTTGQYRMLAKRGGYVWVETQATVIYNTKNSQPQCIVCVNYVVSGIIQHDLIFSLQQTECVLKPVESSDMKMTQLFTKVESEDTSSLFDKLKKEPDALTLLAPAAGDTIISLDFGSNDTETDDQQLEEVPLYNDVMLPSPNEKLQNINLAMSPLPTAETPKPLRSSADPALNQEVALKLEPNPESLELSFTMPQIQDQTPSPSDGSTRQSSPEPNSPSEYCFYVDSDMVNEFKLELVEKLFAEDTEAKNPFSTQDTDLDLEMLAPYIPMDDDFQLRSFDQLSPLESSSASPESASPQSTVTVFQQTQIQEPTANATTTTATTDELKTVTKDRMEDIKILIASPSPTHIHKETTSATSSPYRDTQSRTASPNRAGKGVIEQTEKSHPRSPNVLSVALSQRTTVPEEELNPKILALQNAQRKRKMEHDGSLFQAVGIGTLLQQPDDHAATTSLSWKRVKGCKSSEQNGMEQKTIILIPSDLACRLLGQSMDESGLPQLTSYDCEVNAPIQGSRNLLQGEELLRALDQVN
Cytochrome P450 3A7 (Homo sapiens), sequence (P24462 whole entry, looked up): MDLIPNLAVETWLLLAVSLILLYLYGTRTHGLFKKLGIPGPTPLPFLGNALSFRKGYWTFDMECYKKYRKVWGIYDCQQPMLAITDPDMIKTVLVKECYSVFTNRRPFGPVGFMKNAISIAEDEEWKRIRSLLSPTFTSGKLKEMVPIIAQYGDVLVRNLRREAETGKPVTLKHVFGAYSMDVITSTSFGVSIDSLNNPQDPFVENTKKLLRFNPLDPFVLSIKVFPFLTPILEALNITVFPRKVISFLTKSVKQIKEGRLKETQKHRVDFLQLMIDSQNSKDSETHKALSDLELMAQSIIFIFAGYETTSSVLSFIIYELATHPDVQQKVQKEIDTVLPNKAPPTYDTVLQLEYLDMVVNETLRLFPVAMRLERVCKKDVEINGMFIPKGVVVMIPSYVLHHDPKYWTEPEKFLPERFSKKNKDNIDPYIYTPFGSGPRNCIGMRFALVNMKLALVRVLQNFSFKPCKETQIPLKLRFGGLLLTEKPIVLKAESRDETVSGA
Cytochrome P450 3A4 (Homo sapiens), sequence (P08684 whole entry, looked up): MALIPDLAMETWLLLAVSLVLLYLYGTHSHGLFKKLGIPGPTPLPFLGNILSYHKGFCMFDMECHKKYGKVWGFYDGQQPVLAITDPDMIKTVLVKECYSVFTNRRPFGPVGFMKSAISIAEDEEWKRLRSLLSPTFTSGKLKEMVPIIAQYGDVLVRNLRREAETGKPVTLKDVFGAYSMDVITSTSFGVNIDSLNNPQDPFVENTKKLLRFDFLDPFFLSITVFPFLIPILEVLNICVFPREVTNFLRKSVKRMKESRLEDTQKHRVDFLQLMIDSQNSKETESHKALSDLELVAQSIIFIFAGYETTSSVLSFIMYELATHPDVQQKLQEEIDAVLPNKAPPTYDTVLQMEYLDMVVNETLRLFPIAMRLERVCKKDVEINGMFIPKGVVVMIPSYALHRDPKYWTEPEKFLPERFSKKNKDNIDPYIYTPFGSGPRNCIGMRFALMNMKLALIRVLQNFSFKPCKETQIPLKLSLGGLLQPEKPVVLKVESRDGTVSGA

CCCCCCCC(=O)OC
inactive: all assays above

CN(C)CCCN(C)CCCN(C)C
not listed: [15]
inactive: all other assays above

COC(=O)CCCC(=O)OC
not listed: [15]
inactive: all other assays above

CCCCC(CC)COC(=O)CCCCCCCC(=O)OCC(CC)CCCC (configuration not stated)
not listed: [12]
inactive: all other assays above
